According to PubChem BioAssay (NCATS):
Several values for one entry are separate records, joined by “and”; a condition that tells them apart may be missing. Identical values can stand only once. Results filed as inconclusive are left out. Where a call stands in place of a potency, no number is given. More than one record can exist for a structure, and the calls need not agree. Activity calls are given as the source filed them. Unless noted, the call rests on the fitted dose curve; in most records, active means well fitted curve in the direction sought with a large enough effect; inconclusive means small, poorly fitted or top-dose-only effect, or another doubt; inactive means no such curve, though single readings can be large; an effect the other way counts as inactive or inconclusive.

Columns and labels:
[1] = High-throughput drug toxicity screening in the BPDCN cell line Cal-1 (AID 1224825; call rule not given here); settings: Cal-1 BPDCN cell viability, qHTS; at 45.8 µM (top of the series) unless noted
In short: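 Percent activity derived from CellTiter-Glo luminescence, scaling DMSO to 100% and 9.2 uM final bortezomib to 0%. BPDCN Cal-1 cells (500/well, RPMI plus 10% FBS) incubated with compounds 48 hours at 37C before reading.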

[2] = qHTS assay for measurement of the activity of small molecule inhibitors on Zika virus induced Caspase-3 activity in human iPSC derived neural progenitor cells (hNPCs) (AID 1224857); further: nearly all actives have a fitted effect of over 65% in size; further: potency means the concentration at half of the fitted maximal effect
In short: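 Human iPSC-derived neural progenitor cells pretreated 1 hr with compounds, then infected with Zika virus (2 FFU/cell) for 6 hours at 37 C. Caspase-3/7 measured by Caspase-Glo luminescence; % inhibition calculated from induction scaled to uninfected (0%) and infected (100%) wells.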

[3] = qHTS Screen of the MIPE 4.0 Collection Against Ewings Sarcoma (TC71) (AID 1259253); further: nearly all actives have a fitted effect of over 40% in size; further: potency means the concentration at half of the fitted maximal effect
In short: (§1)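 After a 4 h attachment period in RPMI/5% FBS, cells were pin-dosed with test compounds; DMSO served as negative and 9.2 uM bortezomib (final) as positive control. Luminescent CellTiter-Glo signal at 48 h defined viability.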

[4] = qHTS Screen of the MIPE 4.0 Collection Against Ewings Sarcoma (EW8) (AID 1259255); further: nearly all actives have a fitted effect of over 35% in size; further: potency means the concentration at half of the fitted maximal effect
In short: as §1

[5] = qHTS Screen of the MIPE 4.0 Collection Against Ewings Sarcoma (TC32) (AID 1259256); further: nearly all actives have a fitted effect of over 45% in size; further: potency means the concentration at half of the fitted maximal effect
In short: as §1

[6] = qHTS assay to identify small molecule inhibitors of chordoma cells - UCH-2 (AID 1259356)
[7] = P-glycoprotein substrates identified in KB-8-5-11 adenocarcinoma cell line, qHTS therapeutic library screen (AID 1346987); settings: outcome: dose series up to 44.5 µM unless noted; further: nearly all actives have a fitted effect of over 65% in size; further: potency means the concentration at half of the fitted maximal effect
In short: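 Human cervical adenocarcinoma KB-8-5-11 cells, selected in colchicine to over-express P-gp and assayed without it, were exposed for 72 h to titrated compounds. An ATP-based luminescent viability signal gave AC50.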

[8] = Natriuretic polypeptide receptor (hNpr1) antagonism - Pilot counterscreen GloSensor control cell line (AID 1347045; calls by dose curve; further: potency means the concentration at half of the fitted maximal effect)
In short: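 The SNP-driven cGMP luminescence signal (50 uM, 20 min, room temperature) was measured in GloSensor HEK293 control cells. Compounds were tested as a LOPAC titration series and preincubated for 30-50 min.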

[9] = biological target: Atrial natriuretic peptide receptor 1 (Homo sapiens) (UniProt P16066); assay: Natriuretic polypeptide receptor (hNpr1) antagonism - Pilot screen (AID 1347049; calls by dose curve;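 further: HEK293 cells with hNpr1 and GloSensor cGMP luciferase stimulated by 0.1 nM hNppA; agonist-evoked cGMP luminescence read 20 min after hNppA addition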)
Chain of Atrial natriuretic peptide receptor 1 (Homo sapiens) (P16066 whole entry, looked up): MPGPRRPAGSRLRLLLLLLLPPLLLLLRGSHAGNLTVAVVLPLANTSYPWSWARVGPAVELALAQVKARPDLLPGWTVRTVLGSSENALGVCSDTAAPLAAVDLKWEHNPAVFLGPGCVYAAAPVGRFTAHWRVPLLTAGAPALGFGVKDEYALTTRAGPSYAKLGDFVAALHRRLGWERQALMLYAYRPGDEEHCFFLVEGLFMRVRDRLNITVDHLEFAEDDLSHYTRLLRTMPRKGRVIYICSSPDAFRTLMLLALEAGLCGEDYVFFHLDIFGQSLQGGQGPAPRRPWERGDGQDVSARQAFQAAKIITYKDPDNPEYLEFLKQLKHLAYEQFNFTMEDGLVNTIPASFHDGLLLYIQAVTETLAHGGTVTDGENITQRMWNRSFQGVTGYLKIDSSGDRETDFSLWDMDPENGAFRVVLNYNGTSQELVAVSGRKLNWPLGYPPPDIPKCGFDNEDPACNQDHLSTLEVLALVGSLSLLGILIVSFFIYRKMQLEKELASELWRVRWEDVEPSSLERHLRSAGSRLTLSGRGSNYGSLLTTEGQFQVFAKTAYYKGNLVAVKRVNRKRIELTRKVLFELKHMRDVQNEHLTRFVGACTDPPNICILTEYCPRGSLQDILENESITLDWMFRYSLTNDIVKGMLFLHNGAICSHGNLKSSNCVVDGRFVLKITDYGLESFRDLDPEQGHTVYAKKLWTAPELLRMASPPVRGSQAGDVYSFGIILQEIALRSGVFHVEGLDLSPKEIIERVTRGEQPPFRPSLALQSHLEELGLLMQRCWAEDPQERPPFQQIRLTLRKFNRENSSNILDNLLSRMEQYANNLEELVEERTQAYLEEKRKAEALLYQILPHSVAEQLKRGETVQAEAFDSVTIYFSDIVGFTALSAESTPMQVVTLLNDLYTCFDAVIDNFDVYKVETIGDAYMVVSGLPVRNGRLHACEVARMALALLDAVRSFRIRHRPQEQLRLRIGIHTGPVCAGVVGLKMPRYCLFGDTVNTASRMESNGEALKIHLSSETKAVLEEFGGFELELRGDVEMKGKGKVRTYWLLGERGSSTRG
In short: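 Receptor antagonism read as cGMP-dependent luminescence in hNpr1/pGS-40F HEK293 cells: pre-read after 30 min compound exposure, post-read 20 min after hNppA agonist at 0.1 nM final, all at room temperature, protected from light; A-71915 titration as control.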

[10] = qHTS Screen of the MIPE 4.0 Collection Against Ewings Sarcoma (RDES) (AID 1259252); further: nearly all actives have a fitted effect of over 35% in size; further: potency means the concentration at half of the fitted maximal effect
In short: as §1

[11] = qHTS assay to identify small molecule inhibitors of chordoma cells - UCH-1 (AID 1259355); further: nearly all actives have a fitted effect of over 55% in size
In short: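 800 cells/well, overnight attach; compounds pinned at 15 concs, then auranofin/camptothecin/doxorubicin/rubitecan/topotecan combo added; 48hr 37 C, 5% CO2; CellTiter-Glo, 30min RT, luminescence.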

[12] = P-glycoprotein substrates identified in KB-3-1 adenocarcinoma cell line, qHTS therapeutic library screen (AID 1346986); settings: outcome: dose series up to 44.5 µM unless noted; further: nearly all actives have a fitted effect of over 60% in size
In short: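 Dose-response cytotoxicity, KB-3-1 vs P-gp-high KB-8-5-11, no colchicine in assay medium. Read: CellTiter-Glo at 72 h.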

[13] = biological target: Atrial natriuretic peptide receptor 2 (Homo sapiens) (UniProt P20594); assay: Natriuretic polypeptide receptor (hNpr2) antagonism - Pilot subtype selectivity assay (AID 1347050; calls by dose curve; further: potency means the concentration at half of the fitted maximal effect)
Chain of Atrial natriuretic peptide receptor 2 (Homo sapiens) (P20594 whole entry, looked up): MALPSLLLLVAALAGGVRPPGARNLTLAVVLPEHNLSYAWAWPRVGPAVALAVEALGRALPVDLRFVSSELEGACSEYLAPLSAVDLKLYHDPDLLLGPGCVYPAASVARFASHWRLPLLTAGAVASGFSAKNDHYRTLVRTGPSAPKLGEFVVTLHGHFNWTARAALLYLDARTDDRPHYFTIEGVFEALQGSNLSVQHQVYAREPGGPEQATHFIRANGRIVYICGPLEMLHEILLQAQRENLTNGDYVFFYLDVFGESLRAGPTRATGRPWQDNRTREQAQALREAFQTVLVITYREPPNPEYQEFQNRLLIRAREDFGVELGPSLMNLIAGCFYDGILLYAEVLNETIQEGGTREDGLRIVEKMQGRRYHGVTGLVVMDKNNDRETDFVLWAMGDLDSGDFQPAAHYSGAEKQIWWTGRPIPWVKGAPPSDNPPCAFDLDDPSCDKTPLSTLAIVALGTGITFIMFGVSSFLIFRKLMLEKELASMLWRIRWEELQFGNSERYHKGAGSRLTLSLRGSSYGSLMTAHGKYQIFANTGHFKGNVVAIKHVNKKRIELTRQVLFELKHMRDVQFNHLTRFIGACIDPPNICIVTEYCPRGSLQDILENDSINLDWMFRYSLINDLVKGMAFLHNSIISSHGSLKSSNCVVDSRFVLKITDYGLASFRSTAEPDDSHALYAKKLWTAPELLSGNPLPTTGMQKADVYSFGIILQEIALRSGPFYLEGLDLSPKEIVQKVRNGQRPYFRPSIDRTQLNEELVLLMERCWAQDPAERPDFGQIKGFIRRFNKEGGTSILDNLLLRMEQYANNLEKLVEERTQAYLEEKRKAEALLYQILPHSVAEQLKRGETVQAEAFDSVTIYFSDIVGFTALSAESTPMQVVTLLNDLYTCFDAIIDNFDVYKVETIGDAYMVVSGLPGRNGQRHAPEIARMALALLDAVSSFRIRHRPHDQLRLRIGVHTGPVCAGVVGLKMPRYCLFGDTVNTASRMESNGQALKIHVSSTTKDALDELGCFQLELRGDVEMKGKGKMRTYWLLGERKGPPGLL
In short: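 Antagonist mode: compounds (LOPAC1280, seven 1:5 dilutions) added 30 min before 1 nM hNppC stimulation of hNpr2-HEK293 cGMP-sensor cells; luminescence read before and 20 min after agonist at ambient temperature.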

[14] = Identifying Small Molecule Inhibitors of Pancreatic Cancer Stem Cells (A2780, Spheroid) (AID 1259357); settings: A2780 spheroid viability;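 further: potency means the concentration at half of the fitted maximal effect; compound exposure lasted 48 h before the ATP luminescence read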
In short: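 Spheroids grown 14 days in stem cell media on hydrogel-coated nonadherent plates; 2D lines seeded directly. Compounds added after 4 h attachment, 48 h at 37C, 5% CO2; CellTiter-Glo luminescence normalized to DMSO (no inhibition) and no-cell wells (full inhibition).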

[15] = Identifying Small Molecule Inhibitors of Pancreatic Cancer Stem Cells (SN12C, Adherent) (AID 1259358);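 further: potency means the concentration at half of the fitted maximal effect; cell survival measured after 48 h of compound exposure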
In short: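 Adherent (2D) versus sphere (3D) formats; spheres generated 14 d in SCM beforehand. Compound transferred by pin tool after 4 h, 48 h incubation, CellTiter-Glo endpoint.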

[16] = Identifying Small Molecule Inhibitors of Pancreatic Cancer Stem Cells (Panc1, Spheroid) (AID 1259359); settings: Panc1 spheroid cancer stem cell viability;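 further: potency means the concentration at half of the fitted maximal effect; compound exposure lasted 48 h before reading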
In short: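 Monolayer and spheroid cultures are compared. Spheroids form over 14 days in stem cell medium on hydrogel-coated low-attachment plates, then are exposed to compound for 48 h before CellTiter-Glo luminescence.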

[17] = Identifying Small Molecule Inhibitors of Pancreatic Cancer Stem Cells (Panc1, Adherent) (AID 1259362); settings: Potency: viability; further: potency means the concentration at half of the fitted maximal effect
In short: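 Viability is scored by CellTiter-Glo luminescence 48 h after dosing, expressed as percent activity against vehicle and no-cell references. Spheroid formats rely on cells cultured 14 days in stem cell media beforehand.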

CN(C)C(=O)C(CCN1CCC(O)(c2ccc(Cl)cc2)CC1)(c1ccccc1)c1ccccc1
viability (% of control) [1]: 12.1%
Potency [2]: inactive
Potency [3]: 20.9 µM (active)
Potency [4]: 16.6 µM (active)
Potency [5]: 18.7 µM (active)
outcome [6]: inactive
Potency [7]: 18.7 µM (active)
Potency [8]: 26.1 µM (active)
Potency [9]: inactive

O=C(c1ccc(OCCN2CCCCC2)cc1)c1c(-c2ccc(O)cc2)sc2cc(O)ccc12
viability (% of control) [1]: 40.4%
Potency [2]: inactive
Potency [10]: 2.35 µM (active)
Potency [3]: 7.43 µM (active)
Potency [5]: 8.33 µM (active)
Potency [11]: inactive
outcome [6]: inactive
outcome [12]: inactive
Potency [8]: inactive
Potency [9]: inactive
Potency [13]: inactive

CC(C)NCC(O)COc1ccc(CCOCC2CC2)cc1 (configuration not stated)
viability (% of control) [1]: 97%
Potency [2]: inactive
Potency [3]: inactive
Potency [5]: inactive
Potency [11]: inactive
outcome [6]: inactive
Potency [8]: inactive
Potency [9]: inactive
Potency [13]: inactive

Cc1cnc(C(=O)NCCc2ccc(S(=O)(=O)NC(=O)NC3CCCCC3)cc2)cn1
viability (% of control) [1]: 58.3%
Potency [2]: inactive
Potency [11]: inactive
outcome [6]: inactive
Potency [9]: inactive
Potency [13]: inactive

COc1cc2nc(N(C)CCCNC(=O)C3CCCO3)nc(N)c2cc1OC (configuration not stated)
viability (% of control) [1]: 115%
Potency [2]: inactive
Potency [10]: inactive
Potency [3]: inactive
Potency [4]: inactive
outcome [6]: inactive
Potency [9]: inactive
Potency [13]: inactive

Fc1ccc([C@@H]2CCNC[C@H]2COc2ccc3c(c2)OCO3)cc1
viability (% of control) [1]: 79%
Potency [2]: inactive
Potency [3]: 18.7 µM (active)
Potency [8]: inactive
Potency [9]: inactive

CC(CCc1ccc(O)cc1)NCCc1ccc(O)c(O)c1 (configuration not stated)
viability (% of control) [1]: 9.22%
Potency [2]: inactive
Potency [3]: 23.5 µM (active)
Potency [4]: 23.5 µM (active)
outcome [6]: inactive
Potency [8]: inactive
Potency [9]: inactive
Potency [13]: inactive

NC(CO)C(=O)NNCc1ccc(O)c(O)c1O (configuration not stated)
viability (% of control) [1]: 79.5%
Potency [2]: inactive and 7.43 µM (active)
Potency [11]: inactive
outcome [6]: inactive
Potency [8]: inactive
Potency [9]: inactive
Potency [13]: inactive

CC1COc2c(N3CCN(C)CC3)c(F)cc3c(=O)c(C(=O)O)cn1c23 (configuration not stated)
viability (% of control) [1]: 42.1%
Potency [2]: inactive
Potency [4]: inactive
Potency [5]: inactive
Potency [11]: inactive
outcome [6]: inactive
outcome [12]: inactive
Potency [9]: inactive
Potency [13]: inactive

CN(C)CCCN1c2ccccc2CCc2ccc(Cl)cc21
viability (% of control) [1]: 11.8%
Potency [2]: inactive
Potency [3]: 0.743 µM (active)
Potency [4]: 2.96 µM (active)
outcome [6]: inactive
Potency [13]: 7.36 µM (active)

CS(=O)(=O)CCNCc1ccc(-c2ccc3ncnc(Nc4ccc(OCc5cccc(F)c5)c(Cl)c4)c3c2)o1
viability (% of control) [1]: 2.82%
Potency [2]: inactive
Potency [3]: 2 µM (active)
Potency [4]: 8.33 µM (active)
Potency [5]: 13.2 µM (active)
Potency [11]: inactive
outcome [6]: inactive
Potency [14]: 16.6 µM (active)
Potency [15]: 0.418 µM (active)
Potency [16]: 37.2 µM (active)
Potency [17]: 20.9 µM (active)
Potency [7]: 18.7 µM (active) and inactive and 20.6 µM (active)

NC(=O)OCC(COC(N)=O)c1ccccc1
viability (% of control) [1]: 96.1%
Potency [2]: inactive
Potency [5]: 5.9 µM (active)
Potency [11]: inactive
outcome [6]: inactive
Potency [8]: inactive
Potency [9]: inactive
Potency [13]: inactive

O=C(C1CCCCC1)N1CC(=O)N2CCc3ccccc3C2C1 (configuration not stated)
viability (% of control) [1]: 105%
Potency [2]: inactive
Potency [4]: inactive
Potency [5]: inactive
Potency [11]: inactive
outcome [6]: inactive
Potency [7]: inactive
Potency [8]: inactive
Potency [9]: inactive
Potency [13]: inactive

O=C1Cc2cc(CCN3CCN(c4nsc5ccccc45)CC3)c(Cl)cc2N1
viability (% of control) [1]: 94.5%
Potency [2]: inactive
Potency [3]: 23.5 µM (active)
Potency [4]: 23.5 µM (active)
Potency [11]: inactive
outcome [6]: inactive
Potency [7]: inactive
Potency [9]: inactive

NCCS(=O)(=O)O
viability (% of control) [1]: 133%
Potency [2]: inactive
Potency [3]: inactive
Potency [4]: inactive
Potency [11]: inactive
outcome [6]: inactive
Potency [7]: inactive
Potency [8]: inactive
Potency [9]: inactive
Potency [13]: inactive

Cn1cnc2c1c(=O)[nH]c(=O)n2C
viability (% of control) [1]: 13.2%
Potency [2]: inactive
Potency [3]: 23.5 µM (active)
Potency [4]: 23.5 µM (active)
Potency [5]: 23.5 µM (active)
Potency [11]: inactive
outcome [6]: inactive
Potency [7]: inactive and 16.6 µM (active)
Potency [8]: inactive
Potency [9]: inactive
Potency [13]: inactive

CN(Cc1cnc2nc(N)nc(N)c2n1)c1ccc(C(=O)N[C@@H](CCC(=O)O)C(=O)O)cc1
viability (% of control) [1]: 9.1%
Potency [2]: inactive
Potency [3]: 0.0148 µM (active)
Potency [4]: 0.0264 µM (active)
Potency [5]: 0.0372 µM (active)
outcome [6]: inactive
Potency [9]: inactive
Potency [13]: inactive

CCOC(=O)C(C)(C)Oc1ccc(Cl)cc1
viability (% of control) [1]: 22.1%
Potency [2]: inactive
Potency [3]: inactive
Potency [11]: inactive
outcome [6]: inactive
Potency [7]: inactive
Potency [8]: inactive
Potency [9]: inactive
Potency [13]: inactive

O=c1c(-c2ccc(O)cc2)coc2cc(O)cc(O)c12
viability (% of control) [1]: 13.8%
Potency [2]: inactive
Potency [4]: inactive
Potency [11]: inactive
outcome [12]: inactive
Potency [8]: inactive
Potency [9]: inactive
Potency [13]: inactive
